Most compounds without a hit are left out; they make up all but 2.6% or so of the library.
LGR2 antag = blocks bursicon-induced cAMP signaling via Drosophila LGR2; HEK293 LGR2, CRE-luciferase, bursicon-stimulated, 4 h; inhibition, % at 9.99 µM; 380,000 compounds, 0.35% hits; AID 720647;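 active = drop in luminescence signal, shown as inhibition above about 50% in the replicate tests, limit read from the data, passing the limit was not always enough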;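 also: agonist challenge used bursicon conditioned medium at about half maximal strength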
TROY NFkB inh = TROY signaling inhibition; Q293 LMP1-TROYcd NF-kB luciferase reporter, 4 h; inhibition, % at 10 µM; 360,000 compounds, 0.98% hits; AID 1347056;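 active = compounds whose plate-normalised and pattern-corrected inhibition of the luciferase reporter signal at the single screening dose is 50% or more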
LMP1 NFkB inh = inhibitors of Epstein-Barr LMP1-induced NF-kappaB reporter; LMP1-induced NF-kappaB luciferase reporter cells, luminescence; inhibition, % at 12.5 µM; 350,000 compounds, 0.69% hits; AID 504558; in the data active = inhibition above about 41%
TWEAK-Fn14 inh = TWEAK-Fn14 signaling inhibition; TWEAK-stimulated Fn14 reporter cells, luciferase luminescence, 8 h; inhibition, % at 10 µM; 360,000 compounds, 2% hits; in the data active = inhibition above about 50%
HSP90 inh = inhibitors of HSP90 luciferase refolding in rabbit reticulocyte lysate; luciferase refolding luminescence, 3 h; inhibition, % at 5.6 µM; 290,000 compounds, 0.91% hits;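 active = inhibition above the screen-wide mean plus 3 SD, computed separately per campaign, cut at about 16% in these data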;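 also: inhibitors lower the luminescence because luciferase stays unfolded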
aDG glyco up = alpha-DG glycosylation activation; Pro5-aDG cells, alpha-DG glycosylation AlphaScreen (IIH6); 0% Pro5, 100% B10-LARGE cell signal; activation, % at 10 µM; 360,000 compounds, 0.22% hits; AID 624168;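 active = activation of at least 8% versus controls, or a plate z-score of at least 8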;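 also: Pro5 are CHO cells carrying HIG-tagged alpha-DG that lacks glycosylation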
A number is an active result; 0 = inactive; - = no result given.

SMILES	LGR2 antag	TROY NFkB inh	LMP1 NFkB inh	TWEAK-Fn14 inh	HSP90 inh	aDG glyco up
Cc1ccccc1CN(c1ccc(C(=O)NCc2cccnc2)cc1)S(C)(=O)=O	0	0	52.0	0	0	0
O=C(Nc1ccccc1C(=O)Nc1nnc(C(F)(F)F)s1)c1ccccc1	0	58.6	0	86.8	0	0
CN1CCN(CC(=O)Nc2nc3c(s2)CCCC3)CC1	0	0	0	0	0	0
Cc1ccc(-n2cc(CNCC3CC(=O)N(C4CC4)C3)c(-c3cccc(C)c3)n2)cc1 (stereo not drawn)	0	51.6	0	0	0	0
Oc1ccc(/C=C/c2ccc3ccccc3n2)cc1	96	74	48	92	24	0
COCC#Cc1ccc2c(c1)O[C@H](CN(C)C(=O)C1CCC1)[C@H](C)CN([C@@H](C)CO)S2(=O)=O	0	-	-	-	-	-
C=CC(=O)Nc1ccc(Nc2nc(NC3CCC(N(C)C)CC3)nc3c2ncn3C(C)C)cc1 (stereo not drawn)	-	71	79	95	-	0
O=c1cc(-c2ccccc2)oc2c1ccc1ccccc12	0	-	-	-	-	-
COc1ccc(/C=C2\COc3ccccc3C2=O)cc1OC	0	0	0	54	0	0
C[C@@H]1CN([C@H](C)CO)C(=O)c2cc(NC(=O)NC3CCCCC3)ccc2O[C@@H](C)CCCCO[C@@H]1CN(C)C(=O)c1ccccc1	0	-	-	-	-	-
CN(C)S(=O)(=O)c1cccc(NC(=S)Nc2cccc3cnccc23)c1	0	0	0	73	0	0
Nc1ccc(C23CC4CC(CC(CO)(C4)C2)C3)cc1	-	0	0	0	0	0
Oc1ccc(-c2cc(-c3ccc(O)cc3)nc(-c3ccccc3)n2)cc1	0	54	0	0	0	0
CO[C@H]1CN(C)C(=O)c2cc(NC(=O)c3ccccc3F)ccc2OC[C@@H](C)N(CC2CCOCC2)C[C@H]1C	0	-	-	-	-	-
COc1ccc(/C=C/C(=O)Nc2sc3c(c2C(=O)NCc2cccnc2)CCCC3)cc1	0	0	0	52.6	0	0
COc1ccccc1NS(=O)(=O)c1cccc(NC(=O)Nc2ccccc2)c1	0	0	0	0	0	0
O=C(CSCc1nc2ccccc2[nH]1)Nc1ccc2ccccc2c1	-	0	0	0	0	0
O=C(Nc1ccccc1)N[C@H]1CC[C@@H](CCNS(=O)(=O)c2ccccc2F)O[C@H]1CO	0	-	-	-	-	-
C[C@H]1Cn2cnc(C(=O)Nc3cccc(Cl)c3)c2C(=O)N1	0	52	0	71	-	0
COC(=O)CCS(=O)(=O)c1nc(-c2ccccc2)cc(C(F)(F)F)n1	-	0	0	90.5	0	0
CC(C)NC(=O)N(C)C[C@@H]1Oc2ccc(NC(=O)c3ccncc3)cc2CC(=O)N([C@@H](C)CO)C[C@H]1C	0	-	-	-	-	-
O=C1NC(=Nc2ccccc2Cl)S/C1=C\c1cccc([N+](=O)[O-])c1O	0	0	0	0	0	0
CC(=O)OCCCNc1cc(Sc2ccc(C)cc2)c2nonc2c1[N+](=O)[O-]	51.2	63.6	0	80.3	0	0
CCCn1c(SCC(=O)N2c3ccccc3Sc3ccccc32)nc2c1c(=O)n(C)c(=O)n2C	-	50	0	0	0	0
CCCN1C[C@H](C)[C@H](OC)CN(C)C(=O)c2cc(NC(=O)C3CCC3)ccc2OC[C@@H]1C	0	-	-	-	-	-
SMILES	LGR2 antag	TROY NFkB inh	LMP1 NFkB inh	TWEAK-Fn14 inh	HSP90 inh	aDG glyco up
C=CCN1C(=O)N(c2ccc(F)cc2)C(=O)C1CC(=O)Nc1ccc(Cl)cc1 (stereo not drawn)	0	0	0	80.2	0	0
O=C(CSc1nnc(-c2ccccc2)o1)c1nnc(-c2ccccc2)o1	0	0	0	0	0	0
CC1CCN(CCOc2ccc(C(=O)c3ccccc3)cc2)CC1	0	0	79.5	0	0	0
CCn1nc(C(=O)Nc2nc(-c3ccccn3)cs2)c2ccccc2c1=O	0	0	42	0	-	0
O=C(CCc1ccc(O)cc1)NN=Cc1ccc2c(c1)OCO2	0	0	0	0	-	0
CCc1c(C)nc2ccc(Br)cc2c1SCCC#N	0	0	0	79	0	0
CC1(C)Cc2ccccc2-c2nnnn21	0	0	0	0	0	0
CNc1nc(-c2ccc3c(c2)CCN3C(=O)c2cccc(F)c2)cs1	0	0	0	0	0	0
CCCCn1c(-c2ccncc2)nc2c1c(=O)[nH]c(=O)n2CC(C)C	0	-	0	76	0	0
O=C(NCC1CCCO1)c1ccccc1 (stereo not drawn)	-	0	0	0	0	0
CCS(=O)(=O)N1CC2(C1)[C@H](c1ccccc1)[C@H](CO)N2CC1CCCC1	0	-	-	-	-	-
CC(C)(C)/C(O)=C/c1nc2ccccc2[nH]c1=O	0	81.5	0	75.0	0	0
C[C@H](CO)N1C[C@H](C)[C@H](CN(C)Cc2ccc(Oc3ccccc3)cc2)Oc2ccc(NC(=O)NC3CCCCC3)cc2CC1=O	0	-	-	-	-	-
Oc1c(CN2CCc3ccccc3C2)cc(Cl)c2cccnc12	-	0	85	0	0	0
OC[C@H]1[C@H](c2ccc(-c3ccc(F)cc3)cc2)[C@@H]2CN(Cc3cccnc3)CCCCN12	0	-	-	-	-	-
CC(C)C[C@H](CO)Nc1nc(Nc2cccc(Cl)c2)c2ncn(C(C)C)c2n1	0	0	0	79	-	0
C/C(=N\NC(=O)C1(C)CC1(Br)Br)c1cccc(NC(=O)c2ccc(C)o2)c1 (stereo not drawn)	0	0	0	56	0	0
COc1ccc(C(=O)n2cnc3ccccc32)cc1Br	0	0	0	0	-	0
CCCCn1c(=O)[nH]c(=O)c2c1nc(-c1ccccc1F)n2Cc1ccccc1	0	0	0	0	0	0
CO[C@H]1CN(C)C(=O)c2ccc(NS(=O)(=O)c3cn(C)cn3)cc2OC[C@H](C)N(CCC(F)(F)F)C[C@@H]1C	0	-	-	-	-	-
O=C(N/N=C/c1ccc([N+](=O)[O-])s1)c1ccncc1	-	0	0	0	0	12
CC1=NC(=O)C(N=Nc2cccc(C(=O)O)c2)N1c1ccccc1 (stereo not drawn)	-	0	0	0	17	0

Screens as filed in PubChem BioAssay.
